AMA1-RON2 inh = inhibitors of Plasmodium falciparum AMA1-RON2 interaction | AlphaScreen AMA1-biotinylated RON2 peptide binding | Potency, µM (doses to about 58.2 µM), for the others: at the highest dose activity change, negative = inhibition, most hits filed as inhibitors | AID 720542 | actives 0.2% (n = 360,000);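 note: 0% = vehicle wells and -100% = peptide control; nearly all actives have a fitted effect of over 45% in size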
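AMA1 (3D7) with his tag at 25 nM final met compounds first, then biotinylated RON2 peptide at 25 nM; detection used donor plus acceptor beads, 10 µg/mL apiece, read by AlphaScreen after 30 min at room temperature.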
Pf growth 96h = P. falciparum growth inhibition at 96 hours. actives 6.9% (n = 320,000). P. falciparum luciferase reporter growth, 96 h. Potency, µM (titrated, usually from 28.7 µM), inactives show at the top dose activity change, negative = inhibition, usual class: inhibitors; note: % is set by controls: 0 for no effect and ±100 for the full control effect
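Luminescence readout: decreased luciferase signal marks inhibited growth of reporter-expressing P. falciparum in infected red cells (2% hematocrit, 0.05% parasitemia final), exposed to compound two generations (96 h, 37 C, 5% CO2).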
Pf growth 48h = inhibits P. falciparum growth in the first generation, 48 h; Potency, µM (top dose mostly 28.7 µM), without a hit: at the highest dose activity change, negative = inhibition, actives largely listed as inhibitors; actives 5.9% (n = 310,000); AID 504832; P. falciparum luciferase growth in erythrocytes, 48 h; note: % is set by controls: 0 for no effect and ±100 for the full control effect
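Here the parasites carry a stable luciferase gene and grow inside erythrocytes in Albumax-based RPMI medium with compound for one erythrocytic cycle. Activity is scored as loss of luminescent signal.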
SARS PLP yeast = SARS-CoV PLP inhibition in yeast; S. cerevisiae expressing SARS-CoV PLpro, growth rescue; Potency, µM (highest dose often 32.9 µM), inactives show at the highest dose activity, positive = growth rescue, most hits filed as activators; actives 0.19% (n = 330,000); AID 485353; calls by dose curve; note: 0% is about no effect; nearly all actives have a fitted effect of over 55% in size
Active calls of the source: *; u = inconclusive; x = not tested or not shown. The list is not random: actives were taken first. Their share in the collection is about 9.4%. Unless noted, calls come from the whole dose curve; as a rule, active = well fitted curve in the direction sought with a large enough effect; inconclusive = small, poorly fitted or top-dose-only effect, or another doubt; inactive = no such curve, though single readings can be large; an effect the other way counts as inactive or inconclusive. Potency is the fitted concentration of half-maximal effect.

SMILES	AMA1-RON2 inh	Pf growth 96h	Pf growth 48h	SARS PLP yeast
C[C@@H](C(=O)Nc1nc(-c2ccccn2)cs1)N1C(=O)C2CCCCC2C1=O (stereo partly drawn)	u	11.7µM*	x	-2.7%
CSCCCNC(=S)N1CCc2ccccc2C1	-0.5%	71.3%	u	1.3%
COc1ccccc1NC(=O)Nc1nn(C)c2cccc(OC)c12	16.3%	11.7µM*	u	-4.1%
Cc1ccccc1CN(C)CC(=O)Nc1ccccc1-c1ccccc1	6.7%	9.28µM*	u	-27.5%
CC[C@H](C)Cc1cn([C@@H](CCCCN)C(=O)NCCCCCCCCCCC(=O)N2CCNCC2)nn1	-2.6%	u	11.7µM*	-9.7%
CCC(C)NC(=O)C1CCN(S(=O)(=O)c2ccc3nc4c(c(C(=O)O)c3c2)CCCCC4)CC1 (stereo not drawn)	10.6%	14.9%	24.0%	-6.6%
CCOc1ccc(/C=C/c2c([N+](=O)[O-])c(=O)n(C)c(=O)n2C)cc1	-8.4%	1.0%	u	-0.8%
COc1ccccc1NC(=O)Cc1csc(NC(=S)Nc2ccc(C)cc2)n1	56.4%	10.4µM*	u	1.1%
CCCOc1ccc(-c2nc(OCC)c3ccccc3n2)cc1	2.0%	70.8%	x	-1.4%
O=C(OCC(=O)N1CCc2ccccc21)c1ccccc1F	0.6%	-8.9%	120.9%	-8.3%
COC(=O)c1cc(NC(=O)CC2SC(=Nc3ccccc3)N(CCc3c[nH]c4ccccc34)C2=O)cc(C(=O)OC)c1 (stereo not drawn)	-7.2%	1.65µM*	13.1µM*	-0.8%
C=C(NC(=O)C(=C)NC(=O)c1csc(C2=NC3c4csc(n4)C4NC(=O)c5csc(n5)C([C@@](C)(O)C(C)O)NC(=O)C5CSC(=N5)/C(=C\C)NC(=O)C(C(C)O)NC(=O)c5csc(n5)[C@]3(CC2)NC(=O)C(C)NC(=O)C(=C)NC(=O)C(C)NC(=O)C(C(C)CC)NC2C=Cc3c(C(C)O)cc(nc3C2O)C(=O)OC4C)n1)C(N)=O (stereo partly drawn)	x	0.738µM*	0.828µM*	1.7%
CC(=O)c1cc(C)ccc1OC(=O)CN1C(=O)c2ccccc2C1=O	1.5%	7.2%	-19.8%	1.9%
O=C(Cn1cncn1)NCc1cccc2ccccc12	-7.4%	-13.1%	42.8%	-11.8%
CCn1c(/C=C/c2cc(Br)ccc2O)nc2ccccc2c1=O	13.1%	-3.5%	0.928µM*	3.4%
O=C(NCCO)C(c1ccccc1)c1ccccc1	5.0%	u	10.5%	1.6%
O=S(=O)(c1ccccc1)c1cnn2c(C(F)(F)F)cc(-c3ccc(F)cc3)nc12	-0.8%	u	6.0%	4.0%
COc1ccc(CNC(=O)C2CCC(=O)N(CC3CCCCC3)C2)cc1 (stereo not drawn)	-7.9%	2.33µM*	-6.8%	0.2%
Cc1nc2ccc(C(=O)OCc3nnc(-c4ccccc4)o3)cc2nc1C	-15.4%	13.1µM*	15.3%	-10.4%
O=C(N/N=C/c1cn(-c2ccccc2)nc1-c1cc2ccccc2o1)c1c[nH]c2ccccc12	2.4%	u	3.29µM*	-0.9%
CCn1cc(C(=O)NCCc2ccc(OC)c(OC)c2)c(=O)c2cc(S(=O)(=O)N3CCOCC3)ccc21	0.0%	u	10.4µM*	11.7%
N#CC1=C(N)Oc2ccc3ccc(O)cc3c2C1c1cccnc1 (stereo not drawn)	-1.7%	u	1.31µM*	1.2%
Cc1cc(/C=N/n2cnnc2)c(C)n1-c1ccc2c(c1)OCO2	-11.2%	10.4µM*	10.6%	0.0%
C#CCOCCOCCOCCNc1nc(N2CCN(C(=O)CCCCCCCCCCNC(=O)[C@H](CCCCN)n3cc(CCO)nn3)CC2)nc(N2CCN(C(=O)CCCCCCCCCCNC(=O)[C@H](CCCCN)n3cc(C[C@@H](C)CC)nn3)CC2)n1	u	u	7.38µM*	4.1%
Cc1ccccc1NC(=O)c1c(C)nc(SCC(=O)OCc2ccccc2)c(C#N)c1-c1ccc(F)cc1	13.3%	u	13.1µM*	-17.8%
SMILES	AMA1-RON2 inh	Pf growth 96h	Pf growth 48h	SARS PLP yeast
COc1ccc(CNc2ccncc2)c(OC)c1OC	-3.8%	x	x	x
CC1(C)CN=C(NCc2ccccc2)S1	13.5%	x	x	x
O=C(O)c1nn(-c2cccc(C(F)(F)F)c2)ccc1=O	-3.8%	19.3%	x	2.1%
O=C(Nc1cc(=O)[nH]c2nc(-c3ccccc3)nn12)c1ccc(Cl)cc1	-5.1%	-3.5%	-4.9%	2.0%
CCCc1cc(NCC2CCCO2)n2c(nc3ccccc32)c1C#N (stereo not drawn)	4.7%	x	5.22µM*	-3.4%
CC1(C)CC(=O)C=C(Nc2ccc(O)cc2)C1	11.9%	x	x	x
O=C(Nc1nc(-c2ccco2)c(-c2ccco2)s1)C1CC(=O)N(c2ccc3c(c2)OCCO3)C1 (stereo not drawn)	10µM*	15.8%	1.0%	-1.6%
COc1ccc(N(C)S(=O)(=O)c2cccc(C(=O)N3CCN(S(=O)(=O)c4ccc(C)cc4)CC3)c2)cc1	-15.8%	2.62µM*	5.86µM*	3.7%
Cc1ccccc1-c1cc2nc(C)c(Cl)c(=O)n2[nH]1	-3.0%	x	x	x
O=C(COC(=O)c1ccc(Cl)nc1)Nc1nnc(-c2ccccc2)o1	28.8%	u	-2.7%	0.7%
COc1ccc(OC)c(NC(=O)c2oc3ccccc3c2NC(=O)C2CC2)c1	14.1%	54.6%	12.6%	-3.4%
Cc1cc(C)n(-c2nc(NCCCN(C)C)c3c4c(sc3n2)CCCC4)n1	5.0%	-6.9%	11.7µM*	-0.1%
COC(=O)[C@@]1(Cc2ccc(OC)cc2)[C@H]2c3cc(C(=O)N(C)C)n(C[C@H](O)CO)c3C[C@H]2CN1C(=O)c1ccccc1	-2.3%	8.28µM*	u	-3.6%
O=C(O)CSc1nc2ccccc2c(=O)[nH]1	20.1%	34.4%	x	4.5%
Cc1ccc(C(=O)Nc2nc(-c3ccccn3)cs2)o1	-42.7%	2.33µM*	4.15µM*	-2.3%
O=C(O)c1cccc(N2C(=O)/C(=C/c3ccc([N+](=O)[O-])cc3)C=C2c2ccccc2)c1	u	u	-66.2%	1.4%
Cc1nn(-c2ccccc2)c(N)c1C1(O)C(=O)Nc2ccc([N+](=O)[O-])cc21 (stereo not drawn)	-6.4%	-13.6%	3.5%	0.2%
Cc1cc(C)c(S(=O)(=O)/N=C2\C=C(NS(=O)(=O)c3ccccc3)C(=O)c3ccccc32)c(C)c1	-16.0%	-24.1%	-24.0%	-0.4%
c1csc(C(c2nnnn2C2CCCC2)N2CCCC3(CCCCC3)C2)c1 (stereo not drawn)	-4.3%	x	2.08µM*	-29.1%
Cn1nnnc1SCc1nc2scc(-c3ccc(Cl)cc3)c2c(=O)[nH]1	28.2%	-19.4%	-9.7%	-0.8%
CCOC(=O)Nc1ccc(NCc2ccc(F)cc2)nc1N	47.5%	6.75µM*	13.1µM*	x
COc1cccc(C2C(C#N)=C(N)SC(c3ccccc3)C2[N+](=O)[O-])c1 (stereo not drawn)	-5.0%	19.2%	10.4µM*	0.0%
Cc1ccc(C(=O)Nc2nc(-c3ccc([N+](=O)[O-])cc3)cs2)o1	-0.5%	u	9.0%	-11.6%
CCN1C(=O)c2ccccc2S(=O)(=O)c2ccc(C(=O)N3CCOCC3)cc21	-5.7%	-6.0%	x	3.0%
N#Cc1ccc(-c2csc(NNC(=O)c3ccccc3)n2)cc1	81.5%	3.7µM*	11.7µM*	-2.1%
CN(C)c1ccc(/C=C/C=C/c2sc3ccccc3[n+]2C)cc1	-26.2%	40.8%	15.7%	-0.5%
COc1cccc2sc(N(CCN(C)C)C(=O)c3ccc4c(c3)CCCC4)nc12	-27.8%	u	10.4µM*	13.9%
